Shown are actives, neighbours in structure and some others; about 0.7% of the full set was active somewhere.
Vif-APOBEC3G blk: blocks the Vif interaction with human APOBEC3G | Q9HC16 | HeLa A3G-eYFP + Vif (tagged APOBEC3G with the HIV-1 protein that degrades it), YFP fluorescence, overnight | Potency, µM (doses to about 46.1 µM), most hits filed as inhibitors | actives 0.076% (n = 410,000) | AID 602310; also: nearly all actives have a fitted effect of over 60% in size
Target sequence (Q9HC16 whole entry, looked up): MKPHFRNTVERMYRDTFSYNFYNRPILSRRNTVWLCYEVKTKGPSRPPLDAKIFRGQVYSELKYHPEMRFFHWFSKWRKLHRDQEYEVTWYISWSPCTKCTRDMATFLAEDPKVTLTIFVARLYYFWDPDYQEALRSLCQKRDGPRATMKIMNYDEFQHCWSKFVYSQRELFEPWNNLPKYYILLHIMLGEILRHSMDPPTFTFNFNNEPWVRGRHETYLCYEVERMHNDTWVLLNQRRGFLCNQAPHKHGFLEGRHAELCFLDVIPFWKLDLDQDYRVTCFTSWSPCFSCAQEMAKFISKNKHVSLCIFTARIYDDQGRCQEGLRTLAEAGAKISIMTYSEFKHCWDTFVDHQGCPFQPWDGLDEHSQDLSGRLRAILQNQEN
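Read-out is eYFP fluorescence (Ex 488/Em 500-530) from Vif-expressing HeLa A3G-eYFP cells; more signal means A3G escaped Vif-mediated degradation. Cells plated overnight, compound pinned in, incubated overnight at 37 deg C.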
GLS inhibitor: blocks human kidney-isoform glutaminase activity; O94925; GLS enzymatic activity, qHTS titration; Potency, µM (top dose mostly 45.5 µM), actives largely listed as inhibitors; actives 0.21% (n = 410,000)
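hKGA in 45 mM KH2PO4 pH 8.2, 0.02% Tween-20 with pin-transferred compounds; 1 mM L-glutamine (stock) plus glutamate oxidase/HRP/Amplex Red coupling added. Fluorescence read initially and after 30 min at RT.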
Epigenetic derep: epigenetic control regulation, reporter derepression; murine LDR cells, GFP reporter derepression, 30 h; Potency, µM (doses to about 53.9 µM), most hits filed as activators; actives 0.2% (n = 280,000); also: nearly all actives have a fitted effect of over 60% in size
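Murine LDR cells carrying a silenced, genomically integrated CMV-driven GFP reporter were exposed to compound for 30 hours at 37 C. After PBS washes, GFP-positive cells (20–120 um objects) were counted by laser-scanning microplate cytometry.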
PINK1 modulator: modulators of PINK1 expression; PINK1 immunofluorescence, high-content cytometry, 24 h; Potency, µM (top dose mostly 76.6 µM), usual class: activators; actives 0.2% (n = 410,000); AID 624263; active = well fitted activation curve with a large enough effect; inconclusive = small, poorly fitted or top-dose-only effect; cell line not stated here; also: nearly all actives have a fitted effect of over 65% in size
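Decision-based qHTS: stable cells, 24 h exposure to five compound concentrations, CCCP as control. Fixed cells stained for PINK1 plus nuclear, mitochondrial and cell markers, cytometer read.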
Vif-APOBEC3F blk: Vif-A3F binding inhibition; actives 0.2% (n = 390,000); HeLa A3F-eYFP + Vif (tagged APOBEC3F with the HIV-1 protein that degrades it), YFP fluorescence increase; Potency, µM (doses to about 46.1 µM); also: nearly all actives have a fitted effect of over 65% in size
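HeLa cells stably expressing Vif plus C-terminally eYFP-tagged A3F were seeded, incubated overnight at 37 deg C, dosed with compound, incubated overnight again at 37 deg C. Yellow fluorescence (Ex 488/Em 500-530) reported blocked Vif-mediated A3F-eYFP degradation.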
Hits are given with their value; . = inactive; ? = inconclusive; / = no result given. Unless noted, calls follow the shape of the dose curve; as a rule, active = well fitted curve in the direction sought with a large enough effect; inconclusive = small, poorly fitted or top-dose-only effect, or another doubt; inactive = no such curve, though single readings can be large; an effect the other way counts as inactive or inconclusive.

SMILES | Vif-APOBEC3G blk | GLS inhibitor | Epigenetic derep | PINK1 modulator | Vif-APOBEC3F blk
COC(=O)C1CCCCN1Cc1ccc2c(c1)CN(Cc1cn[nH]c1-c1ccc(F)cc1)CCO2 (stereo not drawn) | / | / | / | . | /
Cc1ncc2c(c1CNC(=O)c1ccc3c(c1)OCO3)CCN(C(=O)c1csc3c1CCCC3)C2 | / | / | / | . | /
Cn1cc(C(c2ccccc2OCC(=O)O)c2cn(C)c3ccccc23)c2ccccc21 | . | 14µM | / | . | .
Cc1c(C(=O)NCc2ccc3c(c2)OCO3)cnn1-c1ncc2c(n1)-c1ccccc1CC2 | / | / | / | . | /
Cc1ccccc1NC(=O)c1sc2nc3c(cc2c1N)CN(Cc1ccccc1)CC3 | / | . | . | . | /
Cc1nc(SCc2nc3cc(Cl)c(F)cc3[nH]2)c2oc3ccccc3c2n1 | ? | . | / | 14.1µM | .
N#C/C(=C\c1ccc(N2CCOCC2)o1)C(=O)Nc1ccc(O)cc1 | ? | . | ? | ? | ?
CSc1ncccc1C(=O)N1CCOc2ccc(C(C)(O)CCn3cccn3)cc2C1 (stereo not drawn) | / | / | / | . | /
Cc1cccc(NC(=O)/C=C/c2ccc([N+](=O)[O-])s2)c1 | ? | . | 7.08µM | . | 7.08µM
Cc1ccc(NC(=O)c2c(C)nc3sc(C(=O)Nc4ccc(F)cc4)c(N)c3c2-c2ccc(C)o2)c(C)c1 | ? | . | 22.4µM | . | ?
Cc1ccc(NC(=O)c2c(C)nc3sc(C(=O)Nc4ccc(F)cc4)c(N)c3c2-c2ccc(Cl)cc2)c(C)c1 | . | . | . | . | .
O=C(O)CCCNc1cc(N2CCN(C(=O)c3ccco3)CC2)c2noc3c2c1C(=O)c1ccccc1-3 | 22.4µM | ? | / | ? | ?
Cc1ncc2c(c1CNC(=O)c1ccc3c(c1)OCO3)CCN(C(=O)c1scc3c1CCCC3)C2 | / | / | / | . | /
Oc1ccc(-c2csc(-c3cccnc3)n2)cc1O | ? | 3.55µM | . | . | .
CCOC(=O)/C(=C/C=C1\Sc2cc(OCC)c(OCC)cc2N1CC)C(C)=O | . | . | 22.4µM | ? | .
N#C/C(=C/c1ccc(N2CCCCC2)o1)C(=O)Nc1ccc2ccccc2c1 | . | . | 2.51µM | 7.08µM | .
CO[C@H]1[C@H](NC(=O)c2ccsc2)c2ccccc2C12CCN(Cc1cccc3ncccc13)CC2 | / | / | / | . | /
Cc1cc(NC(=O)Nc2nnc(N(C)Cc3ccccc3)s2)ccc1Br | 13µM | . | . | . | ?
O=C(O)CN1C(=O)/C(=C/c2ccc(N3CCCCC3)o2)SC1=S | . | 11µM | . | . | .
CCN1/C(=C/C(C)=O)Sc2ccc(OC)cc21 | . | . | . | . | .
COCc1c(C(=O)NC2CCCCCC2)cnn1-c1nccc(-c2cc(C)sc2C)n1 | / | / | / | . | /
CCCCOC(=O)c1ccc(NC(=O)/C(C#N)=C/c2ccc(C)o2)cc1 | . | . | 10µM | . | .
OC1(c2cccnc2)CCN(Cc2ccc3c(c2)CN(Cc2cccc(C(F)(F)F)c2)CCO3)CC1 | / | / | / | . | /
Cc1ccc2c(CC(=O)N3CCOc4ccc(CN5C[C@@H](C)O[C@@H](C)C5)cc4C3)cc(=O)oc2c1 | / | / | / | . | /
COc1ccccc1C(=O)N[C@@H]1c2ccccc2C2(CCN(Cc3cccnc3)CC2)[C@H]1O | / | / | / | . | /
SMILES | Vif-APOBEC3G blk | GLS inhibitor | Epigenetic derep | PINK1 modulator | Vif-APOBEC3F blk
CCOC(=O)/C(=C\C=C1/Sc2cc(OCC)c(OCC)cc2N1CC)C(C)=O | . | ? | 5.62µM | ? | .
CN(Cc1cnc2ccccn12)C(=O)c1cc(NC(=O)c2ccccc2)cc2ncn(C3CCCC3)c12 | / | / | / | . | /
CC(c1ccon1)N(C)C(=O)c1cnn(-c2ncc3c(n2)-c2ccccc2CC3)c1C1CC1 (stereo not drawn) | / | / | / | . | /
Cc1nc2sccn2c1CN1Cc2ccccc2OC(c2ccccc2F)C1 (stereo not drawn) | / | / | / | . | /
O=[N+]([O-])c1ccc(N/N=C/c2c[nH]c3ccccc23)c(S(=O)(=O)Nc2ccc(Cl)cc2)c1 | ? | . | ? | ? | 25.1µM
Cc1ccc(Sc2c(C#N)c(-c3ccccc3)nn2C)cc1 | . | . | . | 10µM | .
Cc1ccc(-c2nc(C=Nc3ccc(O)cc3)c(O)o2)cc1 | ? | . | ? | . | 25.1µM
COc1ccc(-n2c(-c3ccc(Br)cc3)c[n+]3c2CCc2ccccc2-3)cc1 | . | . | . | 28.2µM | .
CCCS(=O)(=O)NCc1c(C)ncc2c1CCN(C(=O)/C=C/c1ccc(F)cc1F)C2 | / | / | / | . | /
N#C/C(=C/c1ccc(N2CCCCC2)o1)C(=O)Nc1ccc(Cl)cc1 | . | . | 0.631µM | 12.6µM | .
CC(C)(C)C1=CC(=O)C(=O)C(C(C)(C)C)=C1 | . | 5.62µM | . | . | .
COc1ccccc1NC(=O)c1sc2nc(C)c(C(=O)Nc3ccc(C)cc3C)c(-c3ccc(C)o3)c2c1N | . | . | . | . | .

High-throughput results (PubChem)
